59 compounds from PubChem BioAssay AID463115 (University of Pittsburgh Molecular Library Screening Center, 2010) can be followed below.

For orientation: inhibition means the drop in the measured response relative to a control, in per cent.

Each structure is given as a SMILES string. Hit rate of the full screen: of about 220,000 compounds, about 130 (0.059%) were called active. This excerpt belongs to a sample that is enriched for actives. Unmarked numbers belong to inactive results. No stated cut-off is given here; in the data, active means inhibition above about 25%; inactive means the rest.

Chain of Furin (Homo sapiens) (P09958 108-714 limits assumed): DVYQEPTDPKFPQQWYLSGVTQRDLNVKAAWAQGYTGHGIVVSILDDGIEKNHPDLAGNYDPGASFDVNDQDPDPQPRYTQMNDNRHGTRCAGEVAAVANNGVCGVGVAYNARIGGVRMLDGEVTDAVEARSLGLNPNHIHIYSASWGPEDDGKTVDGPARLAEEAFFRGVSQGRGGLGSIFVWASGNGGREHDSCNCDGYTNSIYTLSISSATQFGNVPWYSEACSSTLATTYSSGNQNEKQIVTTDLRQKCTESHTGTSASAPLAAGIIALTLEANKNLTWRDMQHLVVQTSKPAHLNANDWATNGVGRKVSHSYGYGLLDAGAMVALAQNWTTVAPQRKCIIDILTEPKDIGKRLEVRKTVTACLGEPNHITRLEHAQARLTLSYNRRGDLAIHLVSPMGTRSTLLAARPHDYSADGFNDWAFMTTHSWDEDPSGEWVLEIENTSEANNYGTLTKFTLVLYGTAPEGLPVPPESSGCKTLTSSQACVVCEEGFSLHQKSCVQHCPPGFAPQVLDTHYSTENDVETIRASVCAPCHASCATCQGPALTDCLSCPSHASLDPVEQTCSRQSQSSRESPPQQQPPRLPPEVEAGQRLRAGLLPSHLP

The assay concerns the target Furin (Homo sapiens) (UniProt P09958). Put plainly: furin protease activity blockers – biochemical, fluorescence intensity, primary screen (AID 463115). Particulars: purified furin, fluorogenic substrate cleavage, active compounds read high; at 30 µM unless noted.
For `O=C(Nc1ccccc1-c1nnn(CC(=O)N2CCCc3ccccc32)n1)c1cccc(Cl)c1`, the inhibition is -12.2% [at 20 µM].

Regarding `CC(C)(C)NC(=O)c1cccc(NC(=O)Cc2ccc(Br)cc2)c1`, the inhibition was -14.8%. The value for `CC(=O)c1sc(NC(=O)c2cccc3ccccc23)nc1C` was -10.7% [at 20 µM]. The value for `COc1ccc2c(CC(=O)OCC(=O)Nc3ccccc3[N+](=O)[O-])coc2c1` was -10.8%; that for `O=C(NCCc1ccccn1)c1cc(-c2ccc(Cl)cc2)nc2ccccc12` was -20.1%. Regarding `Cc1cc(OC(=O)c2ccccc2Cl)ccc1N1C(=O)CCC1=O`, the inhibition was -16%. The value for `O=c1[nH][nH]c(C(F)(F)F)c1C=NCc1ccccc1Cl` was -7.43% [at 20 µM]; that for `O=C(c1ccc(OC2CCN(C(=O)c3cccnc3)CC2)cc1)N1CCCCCC1` was -20.3%; that for `O=C(c1cccc([N+](=O)[O-])c1)N1CCN(C(=O)c2ccco2)CC1` was -10.7%. The value for `CC(C)(C)C(=O)OCc1nc(-c2ccc(O)c(O)c2)cs1` was -19.6%; that for `COc1cc([C@H](Cc2ccccc2)NC(C)=O)oc(=O)c1` was -28.7%; that for `CC1=C(C)C(=O)OC(C(C)C2CCC3C4CC=C5CC(OC6OC(COC7OC(CO)C(O)C(O)C7O)C(O)C(O)C6O)CC(O)C5(C)C4CCC23C)C1` (centres undefined) was -28.1%. The value for `CC(C)Oc1ccccc1C(=O)NC(CO)C(=O)O` (centres undefined) was -21.8%; that for `COc1ccc(CCNC(=O)C(=O)NCc2ccccc2C)cc1OC` was -21%. On to `CC(=O)NC(C)c1nc2ccccc2n1Cc1ccccc1F` (centres undefined), for which the inhibition is 29.1% [at 20 µM] (active).

Take `CC1=CC=CN2C1=NC(=O)CC2(C)C(=O)N(CC(=O)NC1CCCC1)c1ccccc1C` (centres undefined): the inhibition was -22.6%. Turning to `Fc1ccc(COc2cccc(-c3n[nH]c(=S)o3)c2)cc1`, the inhibition is -11.9%. In the case of `Cc1nc2sc(C(c3ccco3)N3CCC4(CC3)OCCO4)c(O)n2n1` (centres undefined), the inhibition is -16.3% [at 20 µM]. On to `CC(C)C1Nc2c(C(=O)O)cccc2C(Nc2ccccc2C(=O)O)C1(C)C` (centres undefined), for which the inhibition is -28%.

With `CN(C)c1ccnc2sc3c(=O)n(-c4ccc(Cl)cc4)cnc3c12`, the inhibition was -7.85% [at 20 µM]. The value for `NC(N)=NCCCc1cn(CC(=O)N2CCNCC2)nn1` was -18.6%; that for `Cc1cc(Cl)c(S(=O)(=O)N(C)C)cc1OCC(N)=O` was -12.9% [at 20 µM]; that for `C=CCn1c(Cn2nnc3ccccc32)nnc1SCC(=O)N/N=C/c1cc(Br)cc(OC)c1O` was 1.52% [at 20 µM]. The value for `O=C(Nc1cccnc1)c1cc2cc(Br)ccc2oc1=O` was -18%. As for `CCOC(=O)Cn1c(=O)oc2cc(S(=O)(=O)NCC3CCCO3)ccc21` (centres undefined), the inhibition is -8.46%. The value for `CCC(C)(C)NC(=O)C(c1cccc(OC)c1OC)N(CC(C)C)C(=O)CCC(=O)Nc1cc(C)on1` (centres undefined) was -14.8%; that for `CCC(=O)Nc1sc(C(=O)Nc2ccccc2)c(C)c1C(=O)OC` was -21.3%; that for `COCCNc1nc2nonc2nc1N1CCCC1c1nccs1` (centres undefined) was -8.2%.

On to `Cn1c(=O)n(C)c2cc(NS(=O)(=O)c3ccc(F)cc3)ccc21`, for which the inhibition was -20.7%.

`CCc1cc(Br)ccc1NC(=O)C1CCCO1` (centres undefined): the inhibition was -9.19% [at 20 µM]. The value for `Fc1ccccc1OCCCCn1cncn1` was -28.7% [at 20 µM]; that for `COc1ccc(C(=O)NC(=S)Nc2ccc(Cl)cn2)cc1OC` was -15.4%; that for `CCCCNC(=O)N1CCN(S(C)(=O)=O)CC1` was -17.1%.

In the case of `CCc1ccc(NC(=O)CC2C(=O)NCCN2C(=S)Nc2ccccc2)cc1` (centres undefined), the inhibition was -22.7%. The value for `O=C(O)C1C2CC2CN1C(=O)c1ccc(Cl)cc1Cl` (centres undefined) was -14.1%; that for `CCCCNC(=O)OC(C)CNC(=O)OC` (centres undefined) was -9.97% [at 20 µM]. The value for `Cc1nc2ccccn2c1C(=O)NN=C1CCN(C)CC1` was -16.6%; that for `OC(CNCC1CCCO1)Cn1c2ccc(Br)cc2c2cc(Br)ccc21` (centres undefined) was 31.4% [at 20 µM] (active).

For `C=CCOc1ccc(/C=N/NC(=O)C(C)Sc2ccccn2)cc1OCC` (centres undefined), the inhibition was -21.6%. Turning to `C=CCC(CC=C)(C(N)=O)c1ccccc1`, the inhibition is -29.7%. For the compound `Cc1cc(C(=O)N2CCC(C(=O)O)CC2)c(C(F)(F)F)o1`, the inhibition was -9.96%. The value for `Cc1nn(C)cc1C(=O)Nc1ccccc1Br` was -17.2%. The value for `Cc1ccc2nc(COc3ccc(N(C)S(=O)(=O)c4ccccc4)cc3)cc(=O)n2c1` was -21.2%. The value for `O=S(=O)(NCC1CCCO1)c1cnc(Cl)c(Cl)c1` (centres undefined) was -12.9%; that for `O=C(CC1SCCNC1=O)Nc1ccc(Cl)c(Cl)c1` (centres undefined) was -21.8%. With `O=C(NCc1cccnc1)Nc1cccc(NC(=O)NCc2cccnc2)c1F`, the inhibition was -13.7%. For `COc1ccc(OC)c(S(=O)(=O)NCCC(C)C)c1`, the inhibition was -25.7%. In the case of `Cc1ccc(-c2cc(C(F)(F)F)n3ncc(C(=O)N4CCCCC4c4cccnc4)c3n2)cc1` (centres undefined), the inhibition is -31.6%. Regarding `O=C(C1=C[C@H](c2coc3ccccc3c2=O)C[C@H](OCc2ccc(CO)cc2)O1)N1CCN(Cc2ccccc2)CC1`, the inhibition was -22.1%. Take `CCO[C@H]1OC(C(=O)N2CCCCCCC2)=C[C@@H](c2ccc(C(F)(F)F)cc2)[C@@H]1CCCO`: the inhibition is -28%. The value for `O=c1[nH]c(CCl)nc2cc(-c3ccc(Cl)cc3)sc12` was -0.616% [at 20 µM]. The value for `Cc1ccccc1NC(=O)Nc1ccccc1N1CCCCC1` was -10.3%. The value for `CCCNS(=O)(=O)c1ccc(CCC(=O)N2CCCC2)cc1` was -15.5%. For the compound `CC(C)c1cc(C(N)=O)c(NC(=O)c2cccc(COc3ccc(Br)cc3)c2)s1`, the inhibition is -15.1% [at 20 µM]. For `CCC(CC)c1nnc(NC(=O)c2nn(C)c(=O)c3ccccc23)s1`, the inhibition is -10.6%. The value for `CCCOn1c(-n2nc(C)cc2C)nc2ccccc2c1=O` was -1.39% [at 20 µM]; that for `O=C1C=C(c2ccc(Cl)cc2)C(=O)N1Nc1ccccc1` was -9.42% [at 20 µM]. For the compound `COc1ccc(C(=O)Nc2c(Cl)cc(Cl)cc2C(=O)N2CCC(C)CC2)cc1`, the inhibition was -7.28%. The value for `O=C(Nc1cccc(Cl)c1)c1cc([N+](=O)[O-])ccc1N1CCN(CCO)CC1` was -21.2%.
